Screens deposited in PubChem by National Center for Advancing Translational Sciences (NCATS).
Compounds with a hit are over-represented: about 21% of the library has one in this group of screens.
Sm TGR block – S. mansoni TGR enzyme inhibition. hit rate 3% among 360,000. purified TGR, DTNB reduction, TNB absorbance 405 nm. Potency, µM (highest dose often 114 µM), for inactives: at the top dose activity change, negative = inhibition, most hits filed as inhibitors. AID 485364; note: potency is the fitted concentration of half-maximal effect; % is set by controls: 0 for no effect and ±100 for the full control effect; nearly all actives have a fitted effect of over 60% in size
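TGR 20 nM + NADPH 100 uM (dispensed conc.), cpd preinc 15 min RT; start with NADPH (500 uM addition) then DTNB (15 mM addition). Kinetic TNB absorbance, 405 nm filter. Four-parameter Hill fit across titration.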
NS1 function inh – blocks influenza NS1 protein function; Potency, µM (titrated, usually from 46.1 µM), inactives show at the highest dose activity, positive = more growth; hit rate 0.4% among 270,000; calls by dose curve; note: potency is the fitted concentration of half-maximal effect; actives are rising curves; nearly all actives have a fitted effect of over 50% in size
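Compounds were scored for reversing the slow growth caused by influenza A NS1 in S. cerevisiae, measured by optical density at 600 nm. Assay medium contained 2% galactose at pH 6.0; NS1-free yeast of the same strain were the positive control.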
Shiga toxin inh – Shiga toxin inhibition; Vero cells, Shiga toxin protein synthesis inhibition reporter; inhibition, % at 38.7 µM; hit rate 9.2% among 290,000; in the data active = inhibition mostly above about 28%, no sharp cut-off; inactive = mostly below about 43%; note: 0% is about no effect
Pf growth 96h – inhibits malaria parasite growth, 96 h. Potency, µM (doses to about 28.7 µM), inactives show at the highest dose activity change, negative = inhibition, usual class: inhibitors. hit rate 6.9% among 320,000. P. falciparum luciferase reporter growth, 96 h; note: potency is the fitted concentration of half-maximal effect; % is set by controls: 0 for no effect and ±100 for the full control effect
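Delayed-death screen, second-generation endpoint: infected erythrocytes, 2% hematocrit, 0.05% parasitemia final; 96 hours at 37 C, 5% CO2; luciferase detection reagent; luminescence decrease equals reduced growth.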
Cycloheximide cs – affects cycloheximide protein synthesis inhibition readout, counter-screen; cell reporter, cycloheximide protein synthesis inhibition counterscreen; hit rate 12% among 300,000; max response, %; in the data active = max response mostly above about 13%, no sharp cut-off; inactive = mostly below about 14%; note: read at 38.3 µM for the half of the compounds with a filed dose; 0% is about no effect
Pf growth 48h – inhibits P. falciparum growth in the first generation, 48 h | P. falciparum luciferase growth in erythrocytes, 48 h | hit rate 5.9% among 310,000 | Potency, µM (series often up to 28.7 µM), for inactives: top-dose activity change, negative = inhibition, most hits filed as inhibitors | AID 504832; note: potency is the fitted concentration of half-maximal effect; % is set by controls: 0 for no effect and ±100 for the full control effect
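Compounds are pin-transferred into medium, infected erythrocytes (2% hematocrit, 0.1% parasitemia final) are added, and plates sit one parasite generation at 37 C in 5% CO2. Detection reagent is then added and luminescence measured.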
An asterisk follows results filed as active; ! = a repeat was not active. Unless noted, calls come from the whole dose curve; as a rule, active = well fitted curve in the direction sought with a large enough effect; inconclusive = small, poorly fitted or top-dose-only effect, or another doubt; inactive = no such curve, though single readings can be large; an effect the other way counts as inactive or inconclusive.

What do the screens show for `CC[C@H]1CN2CCC1C[C@H]2[C@H](O)c1ccnc2ccc(OC)cc12` (some centres undefined)?
Sm TGR block: 1.6%; Pf growth 96h: 0.0522µM*; Pf growth 48h: 0.0928µM*

How did COc1ccccc1N(CC(O)Cn1c2ccccc2c2ccccc21)S(=O)(=O)c1ccccc1 (centres undefined) do in these assays?
Sm TGR block: 6.6%; NS1 function inh: inconclusive; Shiga toxin inh: 14.4; Pf growth 96h: 10.4µM*; Cycloheximide cs: 3.6; Pf growth 48h: 11.7µM*

What do the screens show for `CN(Cc1ccccc1)S(=O)(=O)c1ccc2c(c1)NC(=O)CC(=O)N2`?
Sm TGR block: -12.2%; NS1 function inh: -2.4%; Shiga toxin inh: -3.0; Pf growth 96h: 10.4µM*; Cycloheximide cs: -1.4; Pf growth 48h: 50.7%

Results for CC(=O)c1ccc(OC(=O)COc2ccccc2Cl)cc1 ?
Sm TGR block: 39.8µM*; NS1 function inh: 0.3%; Shiga toxin inh: 25.3; Pf growth 96h: 18.5%; Cycloheximide cs: -2.2; Pf growth 48h: 232.9%

Results for O=C(O)c1cc(NC(=O)c2cccc(F)c2)cc(NC(=O)c2cccc(F)c2)c1 ?
Sm TGR block: 14.7%; NS1 function inh: inconclusive; Shiga toxin inh: -10.6; Pf growth 96h: 3.9%; Cycloheximide cs: 0.3; Pf growth 48h: -2.8%

What do the screens show for `COC(=O)NNC(=O)c1ccc(Cl)cc1Cl`?
Sm TGR block: 1.2%; NS1 function inh: 2.0%; Shiga toxin inh: 7.3; Pf growth 96h: -11.3%; Cycloheximide cs: -2.5; Pf growth 48h: 17.3%

Results for Cc1nonc1OCC(C)(COc1nonc1C)NC(=O)c1ccc(Cl)cc1 ?
Sm TGR block: 24.0%; NS1 function inh: -1.2%; Shiga toxin inh: 12.5; Pf growth 96h: 4.65µM*; Cycloheximide cs: -3.1; Pf growth 48h: 8.28µM*

What do the screens show for `COc1ccc(CCNc2nc(-c3ccc(OC)c(OC)c3)cc(C(F)(F)F)n2)cc1OC`?
Sm TGR block: 5.2%

What do the screens show for `Cn1cccc1CNCCc1ccccc1`?
Sm TGR block: -6.3%; NS1 function inh: 7.7%; Shiga toxin inh: -8.9; Pf growth 96h: 41.1%; Cycloheximide cs: 16.4; Pf growth 48h: 11.5%

How did Cc1ccc(C)c(NC(=O)CCCn2nc(C)c3sc4ccccc4c3c2=O)c1 do in these assays?
Sm TGR block: -0.2%

Results for CCOC(=O)C1CCCCN1Cc1ccc(-c2ccccc2)cc1 (centres undefined) ?
Sm TGR block: -2.6%; NS1 function inh: -46.6%; Shiga toxin inh: 4.7; Pf growth 96h: inconclusive; Cycloheximide cs: 2.8; Pf growth 48h: 39.7%

What do the screens show for `CC(NC(=O)C1CCN(c2nc3ccccc3nc2C(F)(F)F)CC1)c1ccccc1` (centres undefined)?
Sm TGR block: -1.4%

What do the screens show for `Cc1ccc(NC(=O)NCCCc2ccccc2)cc1`?
Sm TGR block: 5.5%; NS1 function inh: -70.6%; Shiga toxin inh: 83.1*; Pf growth 96h: 1.1%; Cycloheximide cs: 35.3*; Pf growth 48h: -22.0%

How did O=C(Nc1ccc(Cl)cc1)N1CCc2ccccc2C1 do in these assays?
Sm TGR block: 10.6%; NS1 function inh: -2.5%; Shiga toxin inh: -12.9; Pf growth 96h: -8.0%; Cycloheximide cs: -1.9; Pf growth 48h: inconclusive

What do the screens show for `O=C(CSc1nc(NS(=O)(=O)c2ccccc2)cc(=O)[nH]1)Nc1ccc(F)cc1`?
Sm TGR block: -19.9%; NS1 function inh: -19.2%; Shiga toxin inh: -5.8; Pf growth 96h: 1.85µM*; Cycloheximide cs: -1.5; Pf growth 48h: -20.3%

What do the screens show for `Cc1cc(Cl)ccc1C(=O)C1CCCN(C(=O)c2cnn(C(C)C)c2)C1` (centres undefined)?
Sm TGR block: -18.7%; NS1 function inh: -3.8%; Shiga toxin inh: 19.0; Pf growth 96h: inconclusive; Cycloheximide cs: 7.8; Pf growth 48h: inconclusive

What do the screens show for `CCN(CC)CCC(=O)Nc1cccc2c1C(=O)c1ccccc1C2=O`?
Sm TGR block: -17.2%; NS1 function inh: -3.4%; Shiga toxin inh: 6.2; Pf growth 96h: 10.4µM*; Cycloheximide cs: 1.8; Pf growth 48h: -85.9%

What do the screens show for `CCc1ccc(OCc2nnc(SCC(=O)NC3CCCCC3)o2)cc1`?
Sm TGR block: 0.3%; NS1 function inh: 1.1%; Shiga toxin inh: 46.7*; Pf growth 96h: -22.2%; Cycloheximide cs: 19.7; Pf growth 48h: 41.9%

What do the screens show for `O=C(c1cc([N+](=O)[O-])ccc1Cl)N1c2ccccc2Sc2ccccc21`?
Sm TGR block: -7.7%; NS1 function inh: -10.5%; Shiga toxin inh: -11.2; Pf growth 96h: 2.08µM*; Cycloheximide cs: 10.6; Pf growth 48h: 7.38µM*

What do the screens show for `COc1cc(C(C)=O)ccc1OCC(=O)Nc1ccc(Cl)c(S(=O)(=O)N2CCOCC2)c1`?
Sm TGR block: -16.0%; Pf growth 96h: 2.08µM*; Pf growth 48h: 4.15µM*

Results for O=C(NC(Cc1ccccc1)C(=O)O)/C(=C/c1ccc([N+](=O)[O-])cc1)NC(=O)c1ccccc1Br (centres undefined) ?
Sm TGR block: -7.2%; Shiga toxin inh: -19.1; Pf growth 96h: 185.0%; Cycloheximide cs: 0.8; Pf growth 48h: 12.2%

What do the screens show for `CCCn1ncc(OC)c(Cl)c1=O`?
Sm TGR block: 9.1%; NS1 function inh: -2.3%; Shiga toxin inh: -10.8; Pf growth 96h: 0.0%; Cycloheximide cs: -2.3; Pf growth 48h: 9.9%

How did CC/C(=N\NC(=S)Nc1cccc(C)c1)c1ccccc1 do in these assays?
NS1 function inh: -59.9%; Shiga toxin inh: 30.5; Pf growth 96h: inconclusive; Cycloheximide cs: 16.7; Pf growth 48h: 9.28µM*

How did O=C(CCCN1CCC(O)(c2ccc(Cl)cc2)CC1)c1ccc(F)cc1 do in these assays?
Sm TGR block: -12.2%; NS1 function inh: -29.0%; Shiga toxin inh: 7.0; Pf growth 96h: 6.57µM*; Cycloheximide cs: -2.0; Pf growth 48h: 7.38µM*

Results for COc1ccc(Cc2nnc(SCC(=O)N3CCCC3)o2)cc1 ?
Sm TGR block: 7.4%; NS1 function inh: 4.0%; Shiga toxin inh: 4.3; Pf growth 96h: 61.1%; Cycloheximide cs: -1.3; Pf growth 48h: -17.4%

Results for CCCCNc1c(-c2ccc(SC3CCCCC3)c(OC)c2)nc2ccc(Cl)cn12 ?
Sm TGR block: 0.4%; Pf growth 96h: 2.08µM*; Pf growth 48h: 8.28µM*

What do the screens show for `O=C(CCCN1CCC(O)(c2cccc(C(F)(F)F)c2)CC1)c1ccc(F)cc1`?
Sm TGR block: -13.6%; NS1 function inh: -12.5%; Pf growth 96h: 5.86µM*; Pf growth 48h: 8.28µM*

What do the screens show for `CC(C)(C)C1CCC(C(=O)OCC(=O)Nc2ccc3[nH]c(=O)[nH]c3c2)CC1` (centres undefined)?
NS1 function inh: 5.0%; Shiga toxin inh: 23.6; Pf growth 96h: -8.1%; Cycloheximide cs: -2.0; Pf growth 48h: -1.5%

Results for Cc1ccc(CN(C(=O)c2ccc(F)cc2)c2ccccn2)o1 ?
Sm TGR block: -3.5%

How did Cc1ccc(S(=O)(=O)/N=c2\sccn2C)cc1 do in these assays?
Sm TGR block: -2.1%; NS1 function inh: 10.7%; Shiga toxin inh: -13.6; Pf growth 96h: 135.0%; Cycloheximide cs: -3.8; Pf growth 48h: 10.9%

Results for CC1CN=C(Nc2ccc(F)c(Cl)c2)S1 (centres undefined) ?
Sm TGR block: 14.4%; NS1 function inh: -1.2%; Shiga toxin inh: 77.0*; Pf growth 96h: -7.1%; Cycloheximide cs: 14.7; Pf growth 48h: -2.9%
